# Residue numbers refer to the chain shown, from its start.
# Tests used:
# Test in all cases: PBM; 200 nM protein, PBS
# Details in all cases: dsDNA, one strand shown
# NKX2-5 [1] = biological target: NKX2-5 (Homo sapiens, UniProt P52952 125-210, R139K)
# NKX2-6 [2] = biological target: T1, NKX2-6 (Homo sapiens, UniProt A6NCS4 118-204, R150C)
# T1 sequence: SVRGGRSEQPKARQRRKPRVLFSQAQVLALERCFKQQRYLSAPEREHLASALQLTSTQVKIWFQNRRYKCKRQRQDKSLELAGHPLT
# HOXA7 [3] = biological target: HOXA7 (Homo sapiens, UniProt P31268 116-202)
# HOXA7 [4] = biological target: HOXA7 (Homo sapiens, UniProt P31268 116-202, W177C)
# NKX2-5 [5] = biological target: NKX2-5 (Homo sapiens, UniProt P52952 125-210)
# HOXC10 [6] = biological target: HOXC10 (Homo sapiens, UniProt Q9NYD6 254-340)
# HOXC10 [7] = biological target: HOXC10 (Homo sapiens, UniProt Q9NYD6 254-340, K271E)
# HOXA4 [8] = biological target: HOXA4 (Homo sapiens, UniProt Q00056 201-287, W262R)
# HOXA4 [9] = biological target: HOXA4 (Homo sapiens, UniProt Q00056 201-287, R217L)
# HOXA4 [10] = biological target: HOXA4 (Homo sapiens, UniProt Q00056 201-287)
# HOXA4 [11] = biological target: HOXA4 (Homo sapiens, UniProt Q00056 201-287, W262F)
# PRRX1 [12] = biological target: PRRX1 (Homo sapiens, UniProt P54821 80-166, F113S)
# NKX2-6 [13] = biological target: T2, NKX2-6 (Homo sapiens, UniProt A6NCS4 118-204)
# T2 sequence: T1 sequence with C33R
# NKX2-6 [14] = biological target: T3, NKX2-6 (Homo sapiens, UniProt A6NCS4 118-204, F151L)
# T3 sequence: T1 sequence with C33R, F34L
# NKX3-2 [15] = biological target: NKX3-2 (Homo sapiens, UniProt P78367 192-278, P234S)
# PRRX1 [16] = biological target: PRRX1 (Homo sapiens, UniProt P54821 80-166)
# NKX3-2 [17] = biological target: NKX3-2 (Homo sapiens, UniProt P78367 192-278)
# PAX4 [18] = biological target: T4, PAX4 (Homo sapiens, UniProt O43316 9-242, R200K)
# T4 sequence: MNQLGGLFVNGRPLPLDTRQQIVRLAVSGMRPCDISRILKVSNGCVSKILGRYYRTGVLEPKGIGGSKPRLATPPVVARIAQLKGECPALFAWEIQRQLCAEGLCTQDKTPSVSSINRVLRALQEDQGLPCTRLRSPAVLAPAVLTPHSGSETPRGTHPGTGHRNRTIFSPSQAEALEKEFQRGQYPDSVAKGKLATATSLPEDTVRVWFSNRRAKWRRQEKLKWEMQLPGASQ
# PAX4 [19] = biological target: T5, PAX4 (Homo sapiens, UniProt O43316 9-242)
# T5 sequence: T4 sequence with K192R
# MSX2 [20] = biological target: MSX2 (Homo sapiens, UniProt P35548 130-214, R199I)
# PAX4 [21] = biological target: T6, PAX4 (Homo sapiens, UniProt O43316 9-242, R200Q)
# T6 sequence: T4 sequence with K192Q
# PAX4 [22] = biological target: T7, PAX4 (Homo sapiens, UniProt O43316 9-242, F177V)
# T7 sequence: T4 sequence with F169V, K192R
# MSX2 [23] = biological target: MSX2 (Homo sapiens, UniProt P35548 130-214)
# PAX4 [24] = biological target: T8, PAX4 (Homo sapiens, UniProt O43316 9-242, F177Y)
# T8 sequence: T4 sequence with F169Y, K192R
# MSX2 [25] = biological target: MSX2 (Homo sapiens, UniProt P35548 130-214, F161Y)
# PAX4 [26] = biological target: T9, PAX4 (Homo sapiens, UniProt O43316 9-242, R227W)
# T9 sequence: T4 sequence with K192R, R219W
# HOXB6 [27] = biological target: HOXB6 (Homo sapiens, UniProt P17509 132-218, K202E)
# HOXB6 [28] = biological target: HOXB6 (Homo sapiens, UniProt P17509 132-218)
# HOXB6 (Homo sapiens, UniProt P17509 132-218), sequence (P17509 132-218): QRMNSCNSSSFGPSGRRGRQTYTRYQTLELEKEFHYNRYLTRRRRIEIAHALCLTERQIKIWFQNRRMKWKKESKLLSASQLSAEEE
# NKX2-5 (Homo sapiens, UniProt P52952 125-210, R139K), sequence (P52952 125-210 R139K): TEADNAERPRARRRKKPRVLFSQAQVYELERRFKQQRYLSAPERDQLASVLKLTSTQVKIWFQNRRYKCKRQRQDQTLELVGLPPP
# HOXA7 (Homo sapiens, UniProt P31268 116-202, W177C), sequence (P31268 116-202 W177C): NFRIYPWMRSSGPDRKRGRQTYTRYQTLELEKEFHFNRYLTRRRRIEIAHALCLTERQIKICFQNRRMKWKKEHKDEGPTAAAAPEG
# HOXA7 (Homo sapiens, UniProt P31268 116-202), sequence (P31268 116-202): as the sequence (P31268 116-202 W177C) above, with C62W counted along it
# NKX2-5 (Homo sapiens, UniProt P52952 125-210), sequence (P52952 125-210): as the sequence (P52952 125-210 R139K) above, with K15R counted along it
# PRRX1 (Homo sapiens, UniProt P54821 80-166, F113S), sequence (P54821 80-166 F113S): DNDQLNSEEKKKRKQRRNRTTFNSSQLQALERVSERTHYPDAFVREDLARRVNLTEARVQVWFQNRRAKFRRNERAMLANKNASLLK
# HOXB6 (Homo sapiens, UniProt P17509 132-218, K202E), sequence (P17509 132-218 K202E): as the sequence (P17509 132-218) above, with K71E counted along it
# PRRX1 (Homo sapiens, UniProt P54821 80-166), sequence (P54821 80-166): as the sequence (P54821 80-166 F113S) above, with S34F counted along it
# HOXC10 (Homo sapiens, UniProt Q9NYD6 254-340), sequence (Q9NYD6 254-340): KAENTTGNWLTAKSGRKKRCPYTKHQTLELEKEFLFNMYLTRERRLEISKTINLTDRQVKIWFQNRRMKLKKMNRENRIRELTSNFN
# MSX2 (Homo sapiens, UniProt P35548 130-214, R199I), sequence (P35548 130-214 R199I): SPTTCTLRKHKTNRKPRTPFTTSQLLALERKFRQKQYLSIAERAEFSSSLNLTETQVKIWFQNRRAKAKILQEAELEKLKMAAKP
# HOXA4 (Homo sapiens, UniProt Q00056 201-287, W262F), sequence (Q00056 201-287 W262F): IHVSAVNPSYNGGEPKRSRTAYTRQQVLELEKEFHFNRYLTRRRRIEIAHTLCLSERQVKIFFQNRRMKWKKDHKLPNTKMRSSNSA
# MSX2 (Homo sapiens, UniProt P35548 130-214, F161Y), sequence (P35548 130-214 F161Y): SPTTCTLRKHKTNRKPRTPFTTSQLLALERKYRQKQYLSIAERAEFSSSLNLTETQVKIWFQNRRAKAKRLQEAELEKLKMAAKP
# MSX2 (Homo sapiens, UniProt P35548 130-214), sequence (P35548 130-214): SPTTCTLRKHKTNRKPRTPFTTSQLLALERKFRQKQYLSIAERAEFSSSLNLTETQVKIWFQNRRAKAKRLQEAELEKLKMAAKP
# HOXA4 (Homo sapiens, UniProt Q00056 201-287, R217L), sequence (Q00056 201-287 R217L): as the sequence (Q00056 201-287 W262F) above, with R17L, F62W counted along it
# NKX3-2 (Homo sapiens, UniProt P78367 192-278, P234S), sequence (P78367 192-278 P234S): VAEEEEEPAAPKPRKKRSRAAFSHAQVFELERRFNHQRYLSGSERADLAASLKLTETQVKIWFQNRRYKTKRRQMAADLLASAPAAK
# HOXA4 (Homo sapiens, UniProt Q00056 201-287), sequence (Q00056 201-287): as the sequence (Q00056 201-287 W262F) above, with F62W counted along it
# HOXC10 (Homo sapiens, UniProt Q9NYD6 254-340, K271E), sequence (Q9NYD6 254-340 K271E): as the sequence (Q9NYD6 254-340) above, with K18E counted along it
# NKX3-2 (Homo sapiens, UniProt P78367 192-278), sequence (P78367 192-278): as the sequence (P78367 192-278 P234S) above, with S43P counted along it
# HOXA4 (Homo sapiens, UniProt Q00056 201-287, W262R), sequence (Q00056 201-287 W262R): as the sequence (Q00056 201-287 W262F) above, with F62R counted along it
sequence,measurement,setting,value
CACAAGTG,binding signal,NKX2-5 [1],"12.4 upbm affinity estimate (log intensity, higher = more binding, comparable within an allelic series)"
same,binding signal,NKX2-6 [2],"11.6 upbm affinity estimate (log intensity, higher = more binding, comparable within an allelic series)"
ACCGTGTC,binding signal,NKX2-5 [1],"8.73 upbm affinity estimate (log intensity, higher = more binding, comparable within an allelic series)"
same,binding signal,HOXA7 [3],"8.54 upbm affinity estimate (log intensity, higher = more binding, comparable within an allelic series)"
same,binding signal,HOXA7 [4],"8.46 upbm affinity estimate (log intensity, higher = more binding, comparable within an allelic series)"
same,binding signal,NKX2-5 [5],"8.93 upbm affinity estimate (log intensity, higher = more binding, comparable within an allelic series)"
ACACCGGG,binding signal,NKX2-5 [1],"8.93 upbm affinity estimate (log intensity, higher = more binding, comparable within an allelic series)"
same,binding signal,HOXC10 [6],"10.2 upbm affinity estimate (log intensity, higher = more binding, comparable within an allelic series)"
same,binding signal,HOXC10 [7],"10 upbm affinity estimate (log intensity, higher = more binding, comparable within an allelic series)"
same,binding signal,NKX2-5 [5],"8.94 upbm affinity estimate (log intensity, higher = more binding, comparable within an allelic series)"
AGGCCAGC,binding signal,NKX2-5 [1],"8.71 upbm affinity estimate (log intensity, higher = more binding, comparable within an allelic series)"
same,binding signal,HOXA7 [3],"8.41 upbm affinity estimate (log intensity, higher = more binding, comparable within an allelic series)"
same,binding signal,HOXA7 [4],"8.42 upbm affinity estimate (log intensity, higher = more binding, comparable within an allelic series)"
same,binding signal,NKX2-5 [5],"8.67 upbm affinity estimate (log intensity, higher = more binding, comparable within an allelic series)"
CACCCCCG,binding signal,NKX2-5 [1],"8.95 upbm affinity estimate (log intensity, higher = more binding, comparable within an allelic series)"
same,binding signal,HOXA4 [8],"9.9 upbm affinity estimate (log intensity, higher = more binding, comparable within an allelic series)"
same,binding signal,HOXA4 [9],"9.84 upbm affinity estimate (log intensity, higher = more binding, comparable within an allelic series)"
same,binding signal,HOXA4 [10],"9.95 upbm affinity estimate (log intensity, higher = more binding, comparable within an allelic series)"
same,binding signal,HOXA4 [11],"9.77 upbm affinity estimate (log intensity, higher = more binding, comparable within an allelic series)"
same,binding signal,NKX2-5 [5],"9 upbm affinity estimate (log intensity, higher = more binding, comparable within an allelic series)"
CACTTAGC,binding signal,NKX2-5 [1],"12.6 upbm affinity estimate (log intensity, higher = more binding, comparable within an allelic series)"
same,binding signal,PRRX1 [12],"9.83 upbm affinity estimate (log intensity, higher = more binding, comparable within an allelic series)"
same,binding signal,NKX2-6 [2],"11.7 upbm affinity estimate (log intensity, higher = more binding, comparable within an allelic series)"
same,binding signal,NKX2-6 [13],"13.5 upbm affinity estimate (log intensity, higher = more binding, comparable within an allelic series)"
same,binding signal,NKX2-6 [14],"10.8 upbm affinity estimate (log intensity, higher = more binding, comparable within an allelic series)"
same,binding signal,NKX3-2 [15],"12.9 upbm affinity estimate (log intensity, higher = more binding, comparable within an allelic series)"
same,binding signal,PRRX1 [16],"11.8 upbm affinity estimate (log intensity, higher = more binding, comparable within an allelic series)"
same,binding signal,NKX2-5 [5],"12.5 upbm affinity estimate (log intensity, higher = more binding, comparable within an allelic series)"
same,binding signal,NKX3-2 [17],"13 upbm affinity estimate (log intensity, higher = more binding, comparable within an allelic series)"
CCGCCTCC,binding signal,NKX2-5 [1],"8.96 upbm affinity estimate (log intensity, higher = more binding, comparable within an allelic series)"
same,binding signal,PAX4 [18],"9.24 upbm affinity estimate (log intensity, higher = more binding, comparable within an allelic series)"
same,binding signal,PRRX1 [12],"9.25 upbm affinity estimate (log intensity, higher = more binding, comparable within an allelic series)"
same,binding signal,PAX4 [19],"9.34 upbm affinity estimate (log intensity, higher = more binding, comparable within an allelic series)"
same,binding signal,MSX2 [20],"9.48 upbm affinity estimate (log intensity, higher = more binding, comparable within an allelic series)"
same,binding signal,PAX4 [21],"9.3 upbm affinity estimate (log intensity, higher = more binding, comparable within an allelic series)"
same,binding signal,PAX4 [22],"9.19 upbm affinity estimate (log intensity, higher = more binding, comparable within an allelic series)"
same,binding signal,MSX2 [23],"9.45 upbm affinity estimate (log intensity, higher = more binding, comparable within an allelic series)"
same,binding signal,PAX4 [24],"9.18 upbm affinity estimate (log intensity, higher = more binding, comparable within an allelic series)"
same,binding signal,MSX2 [25],"9.54 upbm affinity estimate (log intensity, higher = more binding, comparable within an allelic series)"
same,binding signal,PAX4 [26],"9.29 upbm affinity estimate (log intensity, higher = more binding, comparable within an allelic series)"
same,binding signal,PRRX1 [16],"9.06 upbm affinity estimate (log intensity, higher = more binding, comparable within an allelic series)"
same,binding signal,NKX2-5 [5],"9 upbm affinity estimate (log intensity, higher = more binding, comparable within an allelic series)"
ACGCCGGC,binding signal,NKX2-5 [1],"8.53 upbm affinity estimate (log intensity, higher = more binding, comparable within an allelic series)"
same,binding signal,PAX4 [18],"9.13 upbm affinity estimate (log intensity, higher = more binding, comparable within an allelic series)"
same,binding signal,PAX4 [19],"9.3 upbm affinity estimate (log intensity, higher = more binding, comparable within an allelic series)"
same,binding signal,PAX4 [21],"9.23 upbm affinity estimate (log intensity, higher = more binding, comparable within an allelic series)"
same,binding signal,PAX4 [22],"9.3 upbm affinity estimate (log intensity, higher = more binding, comparable within an allelic series)"
same,binding signal,PAX4 [24],"9.27 upbm affinity estimate (log intensity, higher = more binding, comparable within an allelic series)"
same,binding signal,PAX4 [26],"9.27 upbm affinity estimate (log intensity, higher = more binding, comparable within an allelic series)"
same,binding signal,NKX2-5 [5],"8.56 upbm affinity estimate (log intensity, higher = more binding, comparable within an allelic series)"
CCGGACCG,binding signal,NKX2-5 [1],"8.49 upbm affinity estimate (log intensity, higher = more binding, comparable within an allelic series)"
same,binding signal,HOXA7 [3],"8.43 upbm affinity estimate (log intensity, higher = more binding, comparable within an allelic series)"
same,binding signal,HOXA7 [4],"8.36 upbm affinity estimate (log intensity, higher = more binding, comparable within an allelic series)"
same,binding signal,NKX2-5 [5],"8.49 upbm affinity estimate (log intensity, higher = more binding, comparable within an allelic series)"
ACGCCCGG,binding signal,NKX2-5 [1],"8.77 upbm affinity estimate (log intensity, higher = more binding, comparable within an allelic series)"
same,binding signal,HOXB6 [27],"8.95 upbm affinity estimate (log intensity, higher = more binding, comparable within an allelic series)"
same,binding signal,NKX2-5 [5],"8.74 upbm affinity estimate (log intensity, higher = more binding, comparable within an allelic series)"
same,binding signal,HOXB6 [28],"9.06 upbm affinity estimate (log intensity, higher = more binding, comparable within an allelic series)"
CAGAGCCG,binding signal,NKX2-5 [1],"8.74 upbm affinity estimate (log intensity, higher = more binding, comparable within an allelic series)"
same,binding signal,HOXA7 [3],"8.45 upbm affinity estimate (log intensity, higher = more binding, comparable within an allelic series)"
same,binding signal,HOXB6 [27],"8.99 upbm affinity estimate (log intensity, higher = more binding, comparable within an allelic series)"
same,binding signal,HOXA7 [4],"8.36 upbm affinity estimate (log intensity, higher = more binding, comparable within an allelic series)"
same,binding signal,NKX2-5 [5],"8.8 upbm affinity estimate (log intensity, higher = more binding, comparable within an allelic series)"
same,binding signal,HOXB6 [28],"9 upbm affinity estimate (log intensity, higher = more binding, comparable within an allelic series)"
